# Bioassay records from PubChem.
# HT1080NT lethal – kills 2HG-producing HT-1080-NT fibrosarcoma cells. AID 686970. Potency, µM (titrated, usually from 46.1 µM), for inactives: top-dose activity, negative = less viability, most hits filed as cytotoxic. HT-1080-NT fibrosarcoma viability, CellTiter-Glo ATP luminescence, 48 h. 360,000 compounds, 1.6% hits;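 further: NT is the 2HG producing partner of a matched IDH1 knockdown line; potency means the concentration at half of the fitted maximal effect; 0% = DMSO-treated cells and -100% = media-only wells without cells; nearly all actives have a fitted effect of over 55% in size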
#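 Toxicity toward the 2HG-producing NT line was scored as %Activity, normalised to DMSO and no-cell wells, from CellTiter-Glo luminescence after 48 hours' treatment.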
# TDP1 cell noCPT – qHTS for Inhibitors of human tyrosyl-DNA phosphodiesterase 1 (TDP1): qHTS in cells in absence of CPT; DT40 Tdp1-/- hTDP1 cells, no CPT, ATP luminescence, 48 h; Potency, µM (top dose mostly 46.2 µM), for the others: at the top dose activity change, negative = growth inhibition, actives largely listed as inhibitors; 420,000 compounds, 15% hits; further: potency means the concentration at half of the fitted maximal effect; nearly all actives have a fitted effect of over 55% in size
#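 A cellular qHTS used chicken DT40 cells lacking endogenous Tdp1 but carrying stably transfected human TDP1. Compounds were applied without camptothecin, and cell growth kinetics were judged by ATP-dependent luminescence after ≥48 hr.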
# ALOX12 inh – ALOX12 (human) lipoxygenase inhibition | Potency, µM (highest dose often 108 µM), without a hit: top-dose activity change, negative = inhibition, usual class: inhibitors | AID 1671190 | purified 12hLO, xylenol orange hydroperoxide absorbance | 580,000 compounds, 1.1% hits | P18054; further: potency means the concentration at half of the fitted maximal effect
# Target sequence (P18054 whole entry, looked up): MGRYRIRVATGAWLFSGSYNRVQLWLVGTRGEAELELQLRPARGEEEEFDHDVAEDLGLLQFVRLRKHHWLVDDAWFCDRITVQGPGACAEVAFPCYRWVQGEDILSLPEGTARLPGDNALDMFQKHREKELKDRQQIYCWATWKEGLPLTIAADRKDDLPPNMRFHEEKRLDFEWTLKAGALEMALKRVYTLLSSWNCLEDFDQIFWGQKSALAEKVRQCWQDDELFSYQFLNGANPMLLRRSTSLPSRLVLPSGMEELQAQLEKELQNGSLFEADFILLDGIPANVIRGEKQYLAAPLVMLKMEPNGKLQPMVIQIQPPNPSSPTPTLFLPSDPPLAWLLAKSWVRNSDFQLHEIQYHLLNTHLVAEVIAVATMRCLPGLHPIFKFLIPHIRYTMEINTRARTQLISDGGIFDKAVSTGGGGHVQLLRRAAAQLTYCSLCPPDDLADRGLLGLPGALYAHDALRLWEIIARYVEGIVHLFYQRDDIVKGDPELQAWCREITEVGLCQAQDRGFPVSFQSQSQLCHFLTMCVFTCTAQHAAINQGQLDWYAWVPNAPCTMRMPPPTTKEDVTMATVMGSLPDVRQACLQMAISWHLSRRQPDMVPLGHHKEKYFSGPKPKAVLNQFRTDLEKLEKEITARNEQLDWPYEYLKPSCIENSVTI
#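 Purified human 12hLO at 150 nM in 25 mM Hepes, 0.01% Triton X-100, pH 7.0, preincubated 15 min at room temperature with compound. Reaction started with 40 uM arachidonic acid, 30 min at room temperature. Hydroperoxide measured by Fe-xylenol orange, 573/405 nm absorbance ratio.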
# HT1080 IDH1KD tx – HT-1080 IDH1 knockdown cell toxicity (counter line); Potency, µM (titrated, usually from 46.1 µM), for the others: at the top dose activity, negative = toxicity, hits mostly cytotoxic; 360,000 compounds, 2% hits; AID 686971; HT-1080 IDH1 knockdown viability, ATP luminescence, 48 h;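 further: potency means the concentration at half of the fitted maximal effect; 0% = DMSO wells and -100% = cell-free medium wells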
#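 % activity derives from luminescence (CellTiter-Glo), normalised to DMSO and no-cell wells. HT-1080-IDH1KD cells, 750/well, had 48 h compound exposure at 37 °C.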
# TDP1 cell CPT – DT40-hTDP1 cell growth loss with CPT. chicken DT40 Tdp1-/-;hTDP1 cells + 20 nM CPT, ATP luminescence, 48 h. Potency, µM (doses to about 46.2 µM), for inactives: at the highest dose activity change, negative = growth inhibition, usual class: inhibitors. 420,000 compounds, 12% hits. AID 686979; further: potency means the concentration at half of the fitted maximal effect; nearly all actives have a fitted effect of over 55% in size
#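 Cell growth measured by CellTiter-Glo luminescence after a minimum 48 h, 37 C compound exposure with 20 nM CPT in Tdp1-knockout DT40 cells stably expressing hTDP1, seeded 400/well; qHTS titration format.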
# IL-1B inflam inh – inhibitors of inflammasome signaling (IL-1 beta secretion) | activity change, % at 57.5 µM | 360,000 compounds, 4.7% hits | THP-1 LPS/ATP IL-1B secretion, AlphaLISA, 16 h; hits give low values | AID 743279; in the data active means activity change below about -50%; inconclusive means mostly about -30% to -49%
#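 Secreted IL-1B measured by AlphaLISA bead assay after 16 h compound exposure of THP-1 cells; compounds (final up to 57.5 uM) added 1 h before LPS (250 ng/mL) and ATP (1.25 mM) stimulation; lower signal means less secretion.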
# * = called active by the depositor; ? = inconclusive; / = no result shown; [ ] = remark or other dose. This is one part of a sample in which hits are shown more often than they occur. Unless noted, the call rests on the fitted dose curve; in most records, active means well fitted curve in the direction sought with a large enough effect; inconclusive means small, poorly fitted or top-dose-only effect, or another doubt; inactive means no such curve, though single readings can be large; an effect the other way counts as inactive or inconclusive. Unless noted, on the % scale 0 is the no-effect control and ±100 the full control effect.
SMILES,HT1080NT lethal,TDP1 cell noCPT,ALOX12 inh,HT1080 IDH1KD tx,TDP1 cell CPT,IL-1B inflam inh
CN1CCN(CC(O)COC(c2ccc(Cl)cc2)c2ccc(Cl)cc2)CC1 (stereo unspecified),?,?,?,?,?,-22
COC(=O)[C@H](NC(=O)Nc1cc(C)cc(C)c1)C(C)C,/,/,-9%,/,/,/
CCCNC(=O)COc1ccc(-c2nn(C)c(=O)c3ccccc23)cc1,-2%,21µM*,1%,2%,?,16
CC1(C(=O)NS(=O)(=O)c2cccc(F)c2)CCN1C(=O)Cc1ccc(-c2ccccc2)cc1 (stereo unspecified),-23%,14%,0%,5%,1%,16
COc1ccc(CCNc2ncnc3sccc23)cc1OC,?,0.29µM*,-6%,?,0.16µM*,-8
Cc1ccc(C(=O)N2CCCCCCNC(=O)[C@@H]3C[C@@H](C(=O)N4CCc5ccccc5C4)C[C@@H]32)s1,/,/,0%,/,/,/
COc1ccc(OC)c(NC(=O)c2nc(SCc3ccc(F)cc3)ncc2Cl)c1,/,-14%,-4%,/,-11%,/
C#CCN(C)CC[C@@H]1CC[C@H](O)[C@@H](C(=O)Nc2ccccc2)O1,/,/,82%[176 µM],/,/,/
CN=C1c2c(-c3ccccc3)c3cc(OC)ccc3n2CCN1C,-28%,18µM*,-18%,?,23µM*,?
Cc1oc2ccc(O)c(CN3CCN(C)CC3)c2c1C(=O)Nc1cccc(C(F)(F)F)c1,/,?,?,/,15µM*,/
CC1Cc2ccccc2N1C(=O)CSc1ncc(-c2ccc(F)cc2)n1C (stereo unspecified),0%,?,-2%,-3%,?,-77*
COc1ccc(OC)c(NC(=O)[C@H]2C[C@H](CCSC)N[C@]23C(=O)Nc2c(C)cc(Cl)cc23)c1,/,/,21%,/,/,/
CN1C(=O)C(O)(CC(=O)c2cccnc2)c2ccccc21 (stereo unspecified),4%,10µM*,0%,4%,12µM*,16
CCc1ccccc1N(C)C(=O)c1sc2nc3n(c(=O)c2c1C)CCCCC3,/,?,2%,/,?,/
O=C(CCCn1ccnc1)N1CCC2(CCC(=O)N(Cc3ccncc3)C2)CC1,/,/,5%,/,/,/
CCOC(=O)/C(=N/O)C1=NC(C)(C)Cc2cc(C)c(C)cc21,-17%,0%,9%,-21%,12%,-72*
CN(C(=O)CSc1nc2ccc(NC(=O)c3ccccc3F)cc2s1)c1ccccc1,/,9.2µM*,0%,/,15µM*,/
CSc1ccc(-c2ccc3c(c2)C(=O)N2CCN(C(=O)CC(C)(C)C)C[C@@H]2C(=O)N3)cc1,/,/,9%,/,/,/
CCOC(=O)c1cc(-c2ccc(/C=C3/C(=O)N(c4ccc(C(=O)O)cc4)N=C3C)o2)ccc1Cl,?,15µM*,-12%,-6%,?,11
CC(Oc1ccc2ccc(=O)oc2c1)C(=O)NCCc1ccc(S(N)(=O)=O)cc1 (stereo unspecified),/,/,7%,/,/,/
COc1cccc(C(=O)C(=O)NC(C)(C)C)c1,/,/,-3%,/,/,/
COCCNc1nc(Nc2ccc(C)cc2C)c2sccc2n1,?,1.5µM*,3%,?,1.8µM*,18
CC(=O)Nc1ccc(NC(=O)CSCc2csc(-c3ccc(C)cc3)n2)cc1,/,/,-5%,/,/,/
COc1ccc2c(c1)CCC1=C2NC(=S)NC1c1ccc(N(C)C)cc1 (stereo unspecified),1%,16µM*,?,-24%,?,-17
CC(=O)c1cc(C)cc(C(C)=O)c1O,/,/,1%,/,/,/
